# Measured values from PubChem BioAssay (NCATS).
# Values joined by “and” are separate entries in the source; they are usually repeats but may differ in a detail not shown here. Identical values can stand only once. Inconclusive results are not listed. Values without a mark were called inactive. Active and inactive are the calls of the source. The call rests on the fitted dose curve; in most records, active means well fitted curve in the direction sought with a large enough effect; inconclusive means small, poorly fitted or top-dose-only effect, or another doubt; inactive means no such curve, though single readings can be large or run the other way.
# Experiment: qHTS Assay for Identifying Gametocytocidal Compounds (AID 743244);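 on max response: actives lower the fluorescent signal which means gametocytes are killed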
# Conditions: P. falciparum 3D7 stage III-V gametocytes, alamarBlue, 72 h; max response: stronger effect = lower value
# How it was run: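 Late gametocytes (III–V), P. falciparum 3D7; 72 h drug, then 24 h alamarBlue; resazurin reduction read by fluorescence.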
# On the % scale 0 is the no-effect control and ±100 the full control effect; potency means the concentration at half of the fitted maximal effect.
Compound,max response,Potency
CO[C@H]1C[C@H](O[C@H]2[C@H](C)[C@@H](O[C@@H]3O[C@H](C)C[C@H](N(C)C)[C@H]3OC(C)=O)[C@@H](C)C[C@]3(CO3)C(=O)[C@H](C)[C@@H](OC(C)=O)[C@@H](C)[C@@H](C)OC(=O)[C@@H]2C)O[C@@H](C)[C@@H]1OC(C)=O,7.91%,
CC(=O)N(CC(C)C(=O)O)c1c(I)cc(I)c(N)c1I (stereo not given),4.12%,
O=C(O)c1cc(O)c2c(c1)[O][Bi][O]2,17.6%,
O=C1CSC2(CCN(CCCN3c4ccccc4Sc4ccc(Cl)cc43)CC2)N1,-3.9%,
Cc1cc(C(=O)NNCc2ccccc2)no1,-1.55%,
O=C(O)C1CCCN1 (stereo not given),5.42%,
CC1=C(/C=C/C(C)=C/C=C/C(C)=C/C=C/C=C(C)/C=C/C=C(C)/C=C/C2=C(C)C(=O)CCC2(C)C)C(C)(C)CCC1=O,6.31%,
CC(C)(C)C1(O)CCN2CC3c4ccccc4CCc4cccc(c43)C2C1 (stereo not given),10.9%,
CO/N=C(\C(=O)N[C@@H]1C(=O)N2C(C(=O)O)=C(CSc3cnns3)CS[C@H]12)c1csc(N)n1,2.82%,
CCC(=O)O[C@@H]1CC(=O)O[C@H](C)C/C=C/C=C/[C@H](O)[C@H](C)C[C@H](CC=O)[C@H](O[C@@H]2O[C@H](C)[C@@H](O[C@H]3C[C@@](C)(O)[C@@H](OC(=O)CC)[C@H](C)O3)[C@H](N(C)C)[C@H]2O)[C@H]1OC,4.15%,
CC(C)NCC1CCc2cc(CO)c([N+](=O)[O-])cc2N1 (stereo not given),-6.43%,
Nc1c(Br)cc(Br)cc1CNC1CCC(O)CC1 (stereo not given),19%,
O=C(Nc1cccc(C(F)(F)F)c1)c1cc(Br)cc(Br)c1O,-2.44%,
O=S(=O)(O)c1ccc2c(N=Nc3ccc(S(=O)(=O)O)c4ccccc34)c(O)c(S(=O)(=O)O)cc2c1,11.5%,
O=S(=O)(O)c1cc(O)c2c(N=Nc3ccc(Nc4ccccc4)c4c(S(=O)(=O)O)cccc34)cc(S(=O)(=O)O)cc2c1,-8.84%,
C[C@@H]1CCC2[C@@H](C)[C@@H](O)O[C@@H]3O[C@@]4(C)CC[C@@H]1[C@@]23OO4 (stereo not given in full),,0.0469 µM (active)
CC1(C)S[C@@H]2[C@H](NC(=O)Cc3ccccc3)C(=O)N2[C@H]1C(=O)O,14.5%,
Cc1ccccc1OCC(O)CNCCOc1ccc(C(N)=O)cc1 (stereo not given),6.36%,
CCCCC(=O)N(Cc1ccc(-c2ccccc2-c2nn[nH]n2)cc1)[C@@H](C(=O)O)C(C)C,-5.58%,
Cc1c(C)c2c(c(C)c1O)CC[C@@](C)(CCC[C@H](C)CCC[C@H](C)CCCC(C)C)O2,1.54% and 7.72%,
CC1(C)S[C@@H]2[C@H](NC(=O)C(N)c3ccccc3)C(=O)N2[C@H]1C(=O)OC1OC(=O)c2ccccc21 (stereo not given in full),16.4%,
CC(=O)Oc1cc(C)c(OC(C)=O)c2ccccc12,,6.31 µM (active)
C=CC1=C(C)C2=CC3=NC(=C(CC(=O)[O-])C4=NC(=C(C)C4=C([O-])[O-])C=c4[n-]c(c(C)c4CC)=CC1=N2)C(CCC(=O)[O-])C3C.[Cu+2].[Na+].[Na+].[Na+] (stereo not given),14.4%,
CNc1cc(OC)c(C(=O)N[C@H]2CCN(Cc3ccccc3)[C@H]2C)cc1Cl,-16.8%,
C#CCOc1ccc2c(C)cc(=O)oc2c1,7.39%,
CC(=O)O[C@]1(C(C)=O)CC[C@H]2[C@@H]3CCC4=CC(=O)CC[C@]4(C)[C@@]3(F)[C@@H](O)C[C@@]21C,11%,
Nc1ncnc2c1ncn2[C@@H]1O[C@H](COP(=O)(O)OP(=O)(O)OP(=O)(O)O)[C@@H](O)[C@H]1O,-2.1%,
CO[C@H]1C=CO[C@@]2(C)Oc3c(C)c(O)c4c(O)c(c5c(nc6cc(C)ccn65)c4c3C2=O)NC(=O)/C(C)=C\C=C[C@H](C)[C@H](O)[C@@H](C)[C@@H](O)[C@@H](C)[C@H](OC(C)=O)[C@@H]1C,,12.6 µM (active)
CCCCCCCCCCCC[n+]1ccc2ccccc2c1,,1.78 µM (active)
CCOC(=O)O[C@]1(C(=O)COC(=O)CC)CC[C@H]2[C@@H]3CCC4=CC(=O)C=C[C@]4(C)[C@H]3[C@@H](O)C[C@@]21C,11.8%,
